Structures can show the parent of a compound that is named as a salt.
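Note: Hoechst-stained nuclei counted by automated confocal imaging of four fields per well in 384-well plates, with the robust Z-score based on the per-plate DMSO median and robust SD.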

This assay deals with HeLa. Description: nuclear count per well, robust Z-score vs DMSO; higher = more cells (less toxicity). Particulars: 10 µM; 6 h.
With `O=C1CCc2c(ccc3ccccc23)O1` [Splitomycin], the “nuclear count per well” value turned out to be 0.693.

`CCCCC/C=C\C[C@@H](O)/C=C/C=C\C/C=C\CCCC(=O)O`: the “nuclear count per well” value is -0.395.

Regarding `Nc1ccc2c3c(cccc13)C(=O)NC2=O` [4-Amino-1,8-naphthalimide], the “nuclear count per well” value is 1.52.

On to `COc1cc(/C=C/c2ccccc2)oc(=O)c1` [Desmethoxyyangonin], for which the “nuclear count per well” value is 1.07.

Take `CC(C)NCC(O)COc1cccc2ccccc12` (stereo not given): the “nuclear count per well” value was -0.464.

In the case of `CC(COc1ccccc1)N(CCCl)Cc1ccccc1` (stereo not given) [Phenoxybenzamine], the “nuclear count per well” value was found to be 0.113.

On to `CCCCCC(=O)/C=C/C=C\C/C=C\C/C=C\CCCC(=O)O` [15-Ketoicosatetraenoic acid], for which the “nuclear count per well” value was -0.149.

Regarding `CCCCCCCCCCCCC/C=C/[C@@H](O)[C@H](CO)NC(C)=O` [C2 Ceramide], the “nuclear count per well” value amounted to 0.589.

On to `O=C(O)CCC/C=C\C[C@@H]1[C@@H](/C=C/[C@H](O)C2Cc3ccccc3C2)[C@@H](F)C[C@@H]1O`, for which the “nuclear count per well” value turned out to be 0.536.

With `C[C@]12C=CC(=O)N[C@@H]1CC[C@@H]1[C@@H]2CC[C@]2(C)[C@@H](C(=O)Nc3cc(C(F)(F)F)ccc3C(F)(F)F)CC[C@@H]12` [Dutasteride], the “nuclear count per well” value is 0.968.

As to `Oc1cccc(-c2nc(N3CCOCC3)c3oc4ncccc4c3n2)c1`, the “nuclear count per well” value is 1.28.

Regarding `O=C(NCc1ncc(C(F)(F)F)cc1Cl)c1c(Cl)cccc1Cl` [Fluopicolide], the “nuclear count per well” value amounted to 1.27.

In the case of `CO[C@H]1/C=C/O[C@@]2(C)Oc3c(C)c(O)c4c(O)c(c(/C=N/N5CCN(C6CCCC6)CC5)c(O)c4c3C2=O)NC(=O)/C(C)=C\C=C\[C@H](C)[C@H](O)[C@@H](C)[C@@H](O)[C@@H](C)[C@H](OC(C)=O)[C@@H]1C` [Rifapentine], the “nuclear count per well” value was -0.199.

On to `CN1CC2c3ccccc3Oc3ccc(Cl)cc3C2C1` (stereo not given) [Asenapine Maleate], for which the “nuclear count per well” value is -0.443.

As for `CCCCC[C@H](O)/C=C/C1=C(CCCCCCC(=O)O)C(=O)CC1` [Prostaglandin B1], the “nuclear count per well” value was 1.38.

Turning to `N[C@@H](CC(=O)N1CCn2c(nnc2C(F)(F)F)C1)Cc1cc(F)c(F)cc1F` [Sitagliptin Phosphate], the “nuclear count per well” value was -0.504.

Turning to `NS(=O)(=O)c1cc2c(cc1C(F)(F)F)NCNS2(=O)=O` [Hydroflumethiazide], the “nuclear count per well” value was -0.332.

On to `CC1=C(/C=C/C(C)=C\C=C\C(C)=C\C(=O)O)C(C)(C)CCC1` [9-cis Retinoic acid], for which the “nuclear count per well” value was found to be 0.293.

For `CN(C)CC/C=C1/c2ccccc2COc2ccc(CC(=O)O)cc21` [Olopatadine], the “nuclear count per well” value is -0.601.

Consider `CO[C@H]1/C=C/O[C@@]2(C)Oc3c(C)c(O)c4c(c3C2=O)C2=NC3(CCN(CC(C)C)CC3)NC2=C(NC(=O)/C(C)=C\C=C\[C@H](C)[C@H](O)[C@@H](C)[C@@H](O)[C@@H](C)[C@H](OC(C)=O)[C@@H]1C)C4=O` [Rifabutin], for which the “nuclear count per well” value stood at 0.397.

Consider `CC(=O)Nc1nnc(S(N)(=O)=O)s1` [Acetazolamide], for which the “nuclear count per well” value is -0.436.

As for `NCC[C@H](O)C(=O)N[C@@H]1C[C@H](N)[C@@H](O[C@H]2O[C@H](CN)[C@@H](O)[C@H](O)[C@H]2O)[C@H](O)[C@H]1O[C@H]1O[C@H](CO)[C@@H](O)[C@H](N)[C@H]1O` [Amikacin Disulfate], the “nuclear count per well” value was -0.373.

`CC(C)CC(=O)N[C@H](C(=O)N[C@H](C(=O)N[C@@H](CC(C)C)[C@@H](O)CC(=O)N[C@@H](C)C(=O)N[C@@H](CC(C)C)[C@@H](O)CC(=O)O)C(C)C)C(C)C` [Pepstatin]: the “nuclear count per well” value was found to be 1.29.

Take `O=C(C1CCCCC1)N1CC(=O)N2CCc3ccccc3C2C1` (stereo not given) [Praziquantel]: the “nuclear count per well” value worked out at 0.7.

As for `O=C(O)CCCC=CCC1C(=O)CC(O)C1C=CC(O)CCc1ccccc1` (stereo not given) [17-Phenyl-trinor-prostaglandin E2], the “nuclear count per well” value stood at 0.315.

Take `C[C@H](N[C@@H](CCc1ccccc1)C(=O)O)C(=O)N1CCC[C@H]1C(=O)O` [Enalaprilat Maleate]: the “nuclear count per well” value was -0.807.

For the compound `O=c1oc2ccccc2c(O)c1Cc1c(O)c2ccccc2oc1=O` [Dicumarol], the “nuclear count per well” value worked out at 0.274.

For the compound `CC(=O)O[C@H]1C(=O)[C@@]2(C)[C@H]([C@H](OC(=O)c3ccccc3)[C@]3(O)C[C@H](OC(=O)[C@H](O)[C@@H](NC(=O)c4ccccc4)c4ccccc4)C(C)=C1C3(C)C)[C@]1(OC(C)=O)CO[C@@H]1C[C@@H]2O` [Taxol = Paclitaxel], the “nuclear count per well” value was -2.61.

In the case of `CCCCCCCCc1ccc(CCC(N)(CO)CO)cc1` [Fingolimod], the “nuclear count per well” value is -3.1.

As to `CCOC(=O)[C@H](CCc1ccccc1)N[C@@H](C)C(=O)N1Cc2ccccc2C[C@H]1C(=O)O`, the “nuclear count per well” value was -0.26.
